# According to PubChem BioAssay AID2551 (National Center for Advancing Translational Sciences (NCATS), 2010):
# The campaign covered roughly 310,000 compounds. About 17,000 (5.5%) were called active. About 11% were inconclusive and are not listed. The sample holds actives, similar compounds and a random draw of the others, so the mix is not that of the screen. Calls come from the whole dose curve; as a rule, active = well fitted inhibition curve with a large enough effect; inconclusive = small, poorly fitted or top-dose-only effect, or effect the other way; inactive = no such curve, though single readings can be large or run the other way.
# Target: Nuclear receptor ROR-gamma (Mus musculus) (UniProt P51450)
# Test: qHTS for inhibitors of ROR gamma transcriptional activity; note: nearly all actives have a fitted effect of over 60% in size
# Settings: Drosophila S2 Gal4-RORgamma UAS-luciferase reporter, 20 h; series mostly up to 53.6 µM; activity change, negative = inhibition: at the top concentration
# In short: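 Luminescence from a UAS-regulated Photinus luciferase reporter in stably transfected Drosophila Schneider cells is measured; decreased signal marks ROR gamma inhibition. Fusion expression is induced by 700 uM copper sulfate for 20 hr.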
# % is set by controls: 0 for no effect and ±100 for the full control effect; potency is the fitted concentration of half-maximal effect.
# Sequence of Nuclear receptor ROR-gamma (Mus musculus) (P51450 whole entry, looked up): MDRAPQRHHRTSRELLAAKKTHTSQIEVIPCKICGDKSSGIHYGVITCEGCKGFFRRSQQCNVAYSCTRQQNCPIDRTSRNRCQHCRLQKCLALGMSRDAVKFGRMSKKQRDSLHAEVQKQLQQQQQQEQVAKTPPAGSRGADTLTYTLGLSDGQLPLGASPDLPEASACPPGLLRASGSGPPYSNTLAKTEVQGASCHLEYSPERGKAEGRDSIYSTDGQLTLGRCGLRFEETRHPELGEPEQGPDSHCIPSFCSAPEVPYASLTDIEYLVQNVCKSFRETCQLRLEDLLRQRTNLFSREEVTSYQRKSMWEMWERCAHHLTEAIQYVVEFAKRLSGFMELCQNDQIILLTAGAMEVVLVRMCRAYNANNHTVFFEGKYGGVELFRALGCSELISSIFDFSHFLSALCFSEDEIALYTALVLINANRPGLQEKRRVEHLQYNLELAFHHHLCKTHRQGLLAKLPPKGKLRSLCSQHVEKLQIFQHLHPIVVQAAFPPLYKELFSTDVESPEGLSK
Compound,"activity change, negative = inhibition",Potency
COc1ccc(S(=O)(=O)N(CC(=O)N/N=C/c2ccc(C(=O)O)cc2)Cc2ccccc2)cc1OC,-0.595% (inactive),
CCNS(=O)(=O)c1ccc(CCC(=O)N2CCN(c3ccc(OC)cc3)CC2)cc1,9.28% (inactive),
O=C(/C=C/c1ccc(F)cc1)NC(=S)NNC(=O)c1cccnc1,,11.2 µM (active)
COc1ccc(NC(=O)COC(=O)Cn2c(C)nc3ccccc32)cc1OC,16.5% (inactive),
Cc1ccccc1C(=O)Nc1ccccc1NC(=O)c1ccccc1C,-10.9% (inactive),
O=C(CCN1c2ccccc2Sc2ccccc21)Nc1ccccc1,29.4% (inactive),
Cc1cccc(NC(=O)Nc2nnc(-c3ccccc3)o2)c1,-2.44% (inactive),
N#C/C(=C/c1ccc(-c2ccccc2[N+](=O)[O-])o1)C(=O)NCCN1CCCCC1,0.585% (inactive),
O=C(NC(Cc1ccccc1)C(=O)O)/C(=C\c1ccccc1)NC(=O)c1ccco1 (centres undefined),-19.7% (inactive),
Cc1ccc(NC(=O)N2CCC(O)(c3cccnc3)CC2)cc1,15.3% (inactive),
CCn1c(O)c(N=NC2=NC(=O)CS2)c2cc(C)ccc21,,4.47 µM (active)
Cc1c(C(=O)NCC(c2ccco2)N2CCCC2)oc2ccc(Cl)cc12 (centres undefined),8.17% (inactive),
CCCCSc1nnc(-c2ccc(NC(=O)CC)cc2)n1C,27.9% (inactive),
Cc1ccc(C2NC(=S)NC3=C2N2CCC3CC2)cc1 (centres undefined),,11.2 µM (active)
COc1ccccc1C(=O)Nc1cccc(C(=O)N2CCOCC2)c1,-15.7% (inactive),
COc1ccc2c(-c3ccccc3)cc(SCC(=O)N(C)C3CCS(=O)(=O)C3)nc2c1 (centres undefined),,10 µM (active)
O=C(Nc1nnc(C2CC2)s1)c1cc(Cl)sc1Cl,,11.2 µM (active)
CC(=O)Nc1cccc(Nc2nc(-c3cccs3)nc3ccccc23)c1,6.54% (inactive),
CCCn1cc(S(=O)(=O)c2ccc(C)cc2)c(=O)c2cc(OCC)ccc21,0.63% (inactive),
Cc1ccccc1-n1nnc2c(=O)oc3ccccc3c21,,7.94 µM (active)
Cc1ccsc1/C=N/Nc1ccc(Cl)nn1,-20.8% (inactive),
Cc1cc(C)c(NC(=O)CN2CCCCCC2)c(C)c1,-2.87% (inactive),
CCCCc1ccc(NC(=S)NCCCN2CCOCC2)cc1,,10 µM (active)
Cc1ccc(-c2ccc(/C=N/NC(=O)CN3CCOCC3)o2)cc1[N+](=O)[O-],-112% (inactive),
CC(=O)Cc1nsc(NC(=O)c2csc3c2CCCC3)n1,25% (inactive),
COc1ccc(-c2cc(=O)oc3cc(OCC(=O)N(C)C4CCS(=O)(=O)C4)ccc23)cc1 (centres undefined),1.21% (inactive),

Compound,"activity change, negative = inhibition",Potency
Cc1cccc(S(=O)(=O)N2CN(CC3CCCO3)c3nc4ccccc4nc32)c1 (centres undefined),0.765% (inactive),
CCCN(CC1COc2ccccc2O1)C(=S)Nc1ccc(C)cc1 (centres undefined),,15.8 µM (active)
CSc1ccccc1NC(=O)c1cc(Cl)sc1Cl,16.4% (inactive),
CCOC(=O)NN1C(=O)c2ccccc2NC1c1ccccc1O (centres undefined),,11.2 µM (active)
CC(C)CCn1c(=O)c2c(nc3n2CCCN3Cc2ccccc2)n(C)c1=O,39.1% (inactive),
CCCc1nn(C)c2c(=O)[nH]c(-c3cc(S(N)(=O)=O)ccc3OCC)nc12,6.93% (inactive),
CCOC(=O)N1CCN(C(=O)COCc2cc(-c3ccc4c(c3)OCO4)on2)CC1,-3.42% (inactive),
O=C1C=C(c2ccc(Cl)cc2)C(=O)N1Nc1ccccc1,,7.08 µM (active)
COC(=O)c1cn(-c2ccccc2)nc1-c1cccnc1,-14.8% (inactive),
CCCc1cc(-c2n[nH]c(=S)n2Cc2ccccc2)cs1,,4.47 µM (active)
COc1ccc(C(=O)Nc2ccc(CN3CCOCC3)cc2)cc1,20.3% (inactive),
O=C(Cn1cc(/C=N/NC(=O)c2cccc(C(F)(F)F)c2)c2ccccc21)Nc1ccc(F)cc1,,11.2 µM (active)
CN(Cc1ccccc1)C(=O)c1cccc(C(=O)N(C)Cc2ccccc2)c1,-14.3% (inactive),
COc1ccccc1CN1CCNC(=O)C1CC(=O)N(C)CC1CCOCC1 (centres undefined),-8.85% (inactive),
O=C(N/N=C/c1ccc(O)c2ccccc12)c1cccnc1,-14% (inactive),
COc1ccc2[nH]cc(/C=C(/C#N)S(=O)(=O)c3ccccc3)c2c1,,7.08 µM (active)
Cc1c(C)c2ccc(OCC(=O)N3CCC(C(=O)O)CC3)c(C)c2oc1=O,-15.9% (inactive),
COc1ccc(C(C(=O)NCC2CCCO2)N(C(=O)Cn2nnc3ccccc32)c2ccc(NC(C)=O)cc2)cc1OC (centres undefined),-6.87% (inactive),
COc1ccc(NC(=O)c2nc(-n3nc(C)cc3C)ccc2Cl)cc1Cl,3.42% (inactive),
COc1ccccc1N(CC(=O)Nc1ccccc1C(=O)N1CCCC1)S(C)(=O)=O,3.4% (inactive),
Cc1csc(=Nc2ccccc2)n1CCO,-7.52% (inactive),
O=C(O)c1ccc(/C=N/NC(=S)NCc2ccccc2)cc1,-12% (inactive),
CC(C)/C=N/NC(=O)c1cc(Br)ccc1O,,10 µM (active)
O=C(CCCn1c(=O)[nH]c2cc(Cl)ccc2c1=O)NCCN1CCN(c2ccccc2)CC1,-12.5% (inactive),
O=C(O)c1ccc(S(=O)(=O)N2CCC(Cc3ccccc3)CC2)cc1,-17.6% (inactive),
COc1ccc(CCNC(=O)CCc2cn(C)c3ccccc23)c(OC)c1,-12.4% (inactive),

Compound,"activity change, negative = inhibition",Potency
O=C(CCCc1ccccc1)NCc1ccccc1,16.2% (inactive),
Cc1sc2ncn(CC(=O)NCCCC(=O)N(C)Cc3ccccc3)c(=O)c2c1C,33.8% (inactive),
CCn1cc(C(=O)N[C@@H](C)C(=O)NCCO)c(=O)c2cc3c(cc21)OCO3,1.23% (inactive),
CC1Cc2cc(/C(O)=C3\C(=O)C(=O)N(Cc4cccnc4)C3c3ccccc3F)ccc2O1 (centres undefined),-7.77% (inactive),
CCS(=O)(=O)N1CCC(N2CCN(c3ccccc3)CC2)CC1,5.83% (inactive),
COCCn1c(SCC(=O)Nc2nc(C)cs2)nnc1C(C)C,2.07% (inactive),
Cc1cccc(-c2nc3ccccc3c(=O)n2NC(=O)Cc2ccc(Cl)cc2)c1,1.19% (inactive),
Cc1c(C(=O)N/N=C/c2ccccc2)[nH]c2c([N+](=O)[O-])cccc12,-16.9% (inactive),
Cc1ccc(OS(=O)Nc2cccc3nccnc23)cc1 (centres undefined),,3.98 µM (active)
CCCC(O)(CCC)C(=O)NN(C(=O)CCl)c1cccc(C)c1,,15.8 µM (active)
CCC1CCCCN1C(=S)Nc1ccc(S(=O)(=O)Nc2ncccn2)cc1 (centres undefined),-0.779% (inactive),
COc1cccc(/C=N/Nc2ncc(C(F)(F)F)cc2Cl)c1O,,1.26 µM (active)
COc1cc(SC)ccc1C(=O)N(Cc1ccccc1)c1ccccc1,0.287% (inactive),
CC1(C)Cc2cccc(OCC(=O)NCc3ccccc3)c2O1,29.7% (inactive),
COc1ccccc1-c1n[nH]c2c1[C@H](C)CC[C@H]2C(C)C,,3.16 µM (active)
O=C(O)CCn1c(Cc2ccccc2)nc2ccccc21,-26.5% (inactive),
N#Cc1ccc(Oc2cc(C(F)(F)F)nc(-c3ccccn3)n2)cc1,6.67% (inactive),
CCn1c(SCC(=O)Nc2ccc(Br)cc2)nc2sc3c(c2c1=O)CCN(C)C3,39% (inactive),
COc1ccc(C)cc1NC(=O)NCCCCc1ccccc1,33.6% (inactive),
O=C(NCCN1CCOCC1)c1ccc2c(c1)ncn2C1CCCC1,6.51% (inactive),
CC1(C)Cc2ccccc2-c2[nH]c(=S)[nH]c(=O)c21,,17.8 µM (active)
C=CCn1c(SCC(=O)CC(=O)OCC)nc2cc(C(=O)N3CCC(C(N)=O)CC3)ccc2c1=O,15% (inactive),
CC(=O)c1ccc(N2CCN(C(=O)CCNC(=O)Cn3ccc4ccccc4c3=O)CC2)cc1,-9.01% (inactive),
Cc1cccc2[nH]c(CN(C)C(=O)C3CCC(=O)N(CCc4ccccc4)C3)nc12 (centres undefined),-19.4% (inactive),
O=C1OC2(CCCCC2)CC2=C1C1O[C@](c3ccsc3)(Cc3ccccc31)O2,-3.37% [at 10 µM] (inactive),
Cc1ccc(C)c(NC(=O)c2ccc3nccnc3c2)c1,15% (inactive),

Compound,"activity change, negative = inhibition",Potency
CCn1ccnc1CN(C)C(=O)c1cc(COc2ccc(-n3cncn3)cc2)on1,-3.57% (inactive),
O=[N+]([O-])c1ccc(N2CCN(c3ccc(F)cc3)CC2)cn1,14.3% (inactive),
Brc1ccccc1C1N=C(c2ccccc2)NO1 (centres undefined),2.38% (inactive),
COc1cccc(/C=C2/SC(=S)N(CC(=O)NC3C=CS(=O)(=O)C3)C2=O)c1 (centres undefined),-21.1% (inactive),
CNC[C@H](CC1CCCCC1)NC[C@H](NCCC1CCCC1)[C@H](C)O,-39.4% (inactive),
CC1(C)C(c2cccs2)=[N+]([O-])C2(CCCCC2=O)N1O (centres undefined),-25.3% (inactive),
CCn1c2ccc(F)cc2c2nnc(SCCN3CCOCC3)nc21,-15.5% (inactive),
C=CCn1c(=O)c(C(=O)NCc2ccc3c(c2)OCO3)c(O)c2ccccc21,-26.9% (inactive),
CCCOc1ccc(-c2c(C(=O)N/N=C/c3ccco3)nnn2-c2nonc2N)cc1,,11.2 µM (active)
CC(=O)NCCc1nc2cc(NC(=O)c3ccccc3)ccc2n1C,-25.2% (inactive),
CC(=O)OCC(=O)[C@@]1(O)CCC2C3CCC4=CC(=O)CC[C@@]4(C)[C@]3(F)C(O)C[C@]21C (some centres undefined),24.6% (inactive),
COc1cccc(-c2nnc(NC(=O)c3ccc(S(=O)(=O)N(CC(C)C)CC(C)C)cc3)o2)c1,,0.282 µM (active)
CCOC(=O)C1=C(C)NC(=O)NC1c1ccccc1 (centres undefined),-31.6% (inactive),
COc1ccc(NC(=S)NCCNC(C)=O)cc1,13.1% (inactive),
CCc1nc2nc(C)c(NS(=O)(=O)c3ccc4c(c3)CCCC4)c(=O)n2[nH]1,-9.27% (inactive),
Cc1cccc(NC(=O)c2cccc(C(F)(F)F)c2)c1,21% (inactive),
COc1ccc(C(=O)O)cc1S(=O)(=O)NCc1cccnc1,33.5% (inactive),
O=C(NCc1ccccc1)C1CCN(C(=O)Cc2ccccc2)CC1,0.393% (inactive),
Cc1nc2ccccc2c(=O)n1Cc1ccc([N+](=O)[O-])cc1,-3.36% (inactive),
COc1cc(NS(=O)(=O)c2ccc(NC(=S)NC(=O)c3ccccc3)cc2)nc(OC)n1,43.1% (inactive),
CCCc1cc(=O)oc2cc(OCC(=O)Nc3ccc(CN4CCOCC4)cc3)c(Cl)cc12,-1.12% (inactive),
CC(C)c1ccc2oc(=O)cc(CN3CCN(Cc4ccccc4)CC3)c2c1,8.06% (inactive),
CC(C)(C)n1nnnc1C(c1ccc(Cl)cc1)N1CCSCC1 (centres undefined),-6.3% (inactive),
CCOC(=O)C1=C(CCc2ccccc2)NC(=O)NC1c1ccc2ccccc2c1 (centres undefined),30% (inactive),
Cc1nc(-c2ccc(Cl)cc2)sc1C(=O)NN,-2.42% (inactive),
CC(=O)c1ccc(OC(=O)N2CCOCC2)cc1,-0.265% [at 1.91 µM] (inactive),
